# Results published in the supplement of paper PMC13380429.
# Counter-ions that a name gives are not always drawn.
# Legend:
# [1] = system: Vero E6 infected with SARS-CoV-2; assay: morphology score (similarity to uninfected cells); higher = more like uninfected cells; conditions: 24 h
# [2] = system: Vero E6 infected with SARS-CoV-2; assay: SARS-CoV-2 infection rate relative to infected DMSO; higher = more infection, active = 60 or less; conditions: 24 h
SMILES,morphology score [1],SARS-CoV-2 infection rate [2]
N=c1ccn2c(n1)O[C@H]1[C@H](O)[C@@H](CO)O[C@H]12 [Cyclocytidine HCl] (0.833333 µM),-0.127,114% (inactive)
Cc1ccc2nc(N)[nH]c(=O)c2c1Sc1ccncc1 [nolatrexed] (10 µM),-0.166,108% (inactive)
NC(=O)c1[nH]cnc1O (10 µM),-0.0334,107% (inactive)
O=Nc1c(O)[nH]c2c(Cl)c(Cl)ccc12 (10 µM),0.117,93.5% (inactive)
COc1ccc(CCC(=O)c2c(O)cc(O[C@@H]3O[C@H](CO)[C@@H](O)[C@H](O)[C@H]3O[C@@H]3O[C@@H](C)[C@H](O)[C@@H](O)[C@H]3O)cc2O)cc1O [Neohesperidin dihydrochalcone (Nhdc)] (10 µM),0.0549,99.5% (inactive)
CCN(CCCOc1ccc2c(Nc3cc(CC(=O)Nc4cccc(F)c4)[nH]n3)ncnc2c1)CCOP(=O)(O)O [barasertib] (0.833333 µM),0.0323,112% (inactive)
C[C@]12N[C@H](Cc3ccccc31)c1ccccc12 [dizocilpine-(-)] (10 µM),0.247,106% (inactive)
O=C(O)Cc1ccc2c(c1)C(=O)c1ccccc1CO2 [isoxepac] (10 µM),0.152,103% (inactive)
COc1cc(C(C)=O)ccc1O [apocynin] (10 µM),0.331,97% (inactive)
C=CCNC(=O)c1cc([N+](=O)[O-])cc2c(=O)[nH]c(Nc3ccc(Cl)c(Cl)c3)nc12 (10 µM),-0.137,108% (inactive)
COC(=O)[C@@H](N)CS [mecysteine] (10 µM),-0.052,112% (inactive)
Nc1ccc(F)cc1NC(=O)c1ccc(CNC(=O)/C=C/c2cccnc2)cc1 [chidamide] (0.833333 µM),-0.0654,107% (inactive)
COc1ccc(C(=O)NCc2cccnc2)cc1C(=O)NCc1cccnc1 [picotamide] (10 µM),-0.08,115% (inactive)
O=C(Nc1cccnc1)N1CCC(Cc2cccc(Oc3ccc(C(F)(F)F)cn3)c2)CC1 (0.833333 µM),0.191,95.5% (inactive)
NCCc1c[nH]c2ccc(O)cc12 [serotonin] (10 µM),0.0634,108% (inactive)
COc1cc2c(=O)c(-c3ccc(O)cc3)coc2cc1O [glycitein] (10 µM),0.00478,110% (inactive)
C=CCc1cc(OC)c(O)c(C(=O)NCCO)c1 [alibendol] (10 µM),0.101,118% (inactive)
CC[C@@]1(O)C(=O)OCc2c1cc1n(c2=O)Cc2c-1nc1cc(F)c(C)c3c1c2[C@@H](N)CC3 [exatecan-mesylate] (0.833333 µM),0.0535,110% (inactive)
OC[C@H]1O[C@@H](n2cnc3c(NC4CCCC4)nc(Cl)nc32)[C@H](O)[C@@H]1O [2-chloro-N6-cyclopentyladenosine] (10 µM),0.106,95% (inactive)
CCN(CC)CCCC(C)Nc1ccnc2cc(Cl)ccc12 (stereo unspecified) [chloroquine] (10 µM),0.554,57.5% (active)

SMILES,morphology score [1],SARS-CoV-2 infection rate [2]
O=C(O)/C=C1\CCCc2ccccc2[C@H]1O (racemic) (10 µM),0.0116,100% (inactive)
N[C@@H](Cc1cc(-c2ccc(Cl)cc2Cl)cc(CP(=O)(O)O)c1O)C(=O)O (10 µM),-0.167,107% (inactive)
Brc1c(NC2=NCCN2)ccc2nccnc12 [brimonidine] (10 µM),0.0346,106% (inactive)
COCCOC(=O)C1=C(C)NC(C)=C(C(=O)OC/C=C/c2ccccc2)C1c1cccc([N+](=O)[O-])c1 (stereo unspecified) [cilnidipine] (10 µM),0.171,95% (inactive)
CC1(C)CC[C@]2(NC(=O)C(C)(F)F)CC[C@]3(C)[C@H](C(=O)C=C4[C@@]5(C)C=C(C#N)C(=O)C(C)(C)[C@@H]5CC[C@]43C)[C@@H]2C1 [Omaveloxolone (RTA-408)] (10 µM),-0.212,112% (inactive)
Nc1ccc(C(=O)O)cc1 [potassium-p-aminobenzoate] (10 µM),-0.112,108% (inactive)
"c1ccc([C@H]2CNCc3ccccc32)cc1 [4-phenyl-1,2,3,4-tetrahydroisoquinoline] (10 µM)",-0.263,114% (inactive)
c1ccc2nc(N3CCNCC3)ccc2c1 [quipazine] (10 µM),0.118,104% (inactive)
CCCCc1ccc(C(N)=O)nc1 [bupicomide] (10 µM),-0.191,102% (inactive)
COc1c(C)cnc(Cn2cnc3c(Cl)nc(N)nc32)c1C (10 µM),0.256,98.5% (inactive)
O=C(/C=C/c1ccc2ccc(C(F)(F)F)cc2n1)c1ccncc1 (10 µM),0.389,63.5% (inactive)
C=C1/C(=C\C=C2/CCC[C@]3(C)[C@@H]([C@H](C)CC[C@@H](O)C(C)C)CC[C@@H]23)C[C@@H](O)C[C@@H]1O [tacalcitol] (10 µM),-0.24,120% (inactive)
CN(C)CC[C@@]1(c2ccc(Cl)cc2)Cc2ccccc2C(=O)O1 (racemic) (10 µM),-0.1,106% (inactive)
O=C1CC[C@@H](C(=O)N2CSC[C@H]2C(=O)O)N1 [pidotimod] (10 µM),-0.145,116% (inactive)
CCn1cc(-c2cccc(C(F)(F)F)c2)c2sc(C(=N)NC3CCS(=O)(=O)CC3)cc2c1=O (10 µM),-0.122,110% (inactive)
Cc1[nH]c(/C=C2\C(=O)Nc3ccc(F)cc32)c(C)c1C(=O)NCCN1CCCC1 [toceranib] (0.833333 µM),-0.0721,26% (active)
CN[C@H]1C(=O)N[C@@H]2Cc3ccc(cc3)Oc3cc4cc(c3O[C@@H]3O[C@H](C(=O)O)[C@@H](O)[C@H](O)[C@H]3NC(=O)CCCCCCCCC(C)C)Oc3ccc(cc3Cl)[C@@H](O)[C@@H]3NC(=O)[C@H](NC(=O)[C@@H]4NC(=O)[C@@H](NC2=O)c2cc(cc(O)c2Cl)Oc2cc1ccc2O)c1ccc(O)c(c1)-c1c(O[C@H]2O[C@H](CO)[C@@H](O)[C@H](O)[C@@H]2O)cc(O)cc1[C@@H](C(=O)NCCCN(C)C)NC3=O [dalbavancin] (10 µM),-0.218,113% (inactive)
CC(C)Oc1ccc2c(=O)c3cc(C(=O)O)ccc3oc2c1 (10 µM),0.0971,100% (inactive)
O=C1NC(=O)[C@@H](c2cn3c4c(cccc24)CCC3)[C@@H]1c1c[nH]c2ccccc12 [tivantinib] (10 µM),-0.141,107% (inactive)
CC(C)NCC(O)c1cc(O)cc(O)c1 (stereo unspecified) [metaproterenol] (10 µM),0.132,104% (inactive)

SMILES,morphology score [1],SARS-CoV-2 infection rate [2]
CCNC(C)CN1CCc2c(c(=O)oc3ccccc23)C1 (stereo unspecified) (10 µM),0.209,98% (inactive)
COc1ccc2[nH]c(I)c(CCNC(C)=O)c2c1 [2-iodomelatonin] (10 µM),0.0455,88% (inactive)
O=C(O)c1ccccc1NCCc1ccccc1 [tromaril] (10 µM),-0.0774,105% (inactive)
COc1cc2ncnc(Nc3cccc(Cl)c3)c2cc1OC [tyrphostin-AG-1478] (10 µM),-0.318,118% (inactive)
CC(C)(C(=O)NCC(F)(F)C(F)(F)F)C(=O)N[C@@H]1C(=O)Nc2ccccc2-c2ccccc21 (10 µM),0.217,86% (inactive)
CC(C)SC(=N)N [S-isopropylisothiourea] (10 µM),0.0211,105% (inactive)
"O=C(O)c1cc(O)c2c(Cl)cc(Cl)cc2n1 [5,7-dichlorokynurenic-acid] (10 µM)",-0.0314,104% (inactive)
CC(C)[C@H](NS(=O)(=O)c1ccc(-c2ccc(Br)cc2)cc1)C(=O)O (10 µM),-0.0577,107% (inactive)
CC(C)Cc1ccc([C@@H](C)C(=O)NCCO)cc1 (racemic) [mabuprofen] (10 µM),0.127,109% (inactive)
C#C[C@]1(O)CC[C@H]2[C@@H]3CCC4=Cc5oncc5C[C@]4(C)[C@H]3CC[C@@]21C [danazol] (10 µM),0.377,72% (inactive)
Cc1nc2ccccc2c(-c2ccc3c4c(ccnc24)CCO3)c1[C@H](OC(C)(C)C)C(=O)O (10 µM),0.0152,104% (inactive)
N[C@@H]1CONC1=O [cycloserine-(D)] (10 µM),0.0631,92.5% (inactive)
CC[C@H]1OC(=O)[C@H](C)C(=O)[C@H](C)[C@@H](O[C@@H]2O[C@H](C)C[C@H](N(C)C)[C@H]2O)[C@](C)(OC)C[C@@H](C)C(=O)[C@H](C)[C@H]2N(CCCCn3cnc(-c4cccnc4)c3)C(=O)O[C@]12C [telithromycin] (10 µM),0.0131,118% (inactive)
CN(C)CCOC(c1ccccc1)c1ccccc1 [diphenhydramine] (10 µM),0.203,86.5% (inactive)
O=C(Nc1cccc(C(F)(F)F)c1)Nc1cc(S(=O)(=O)NC2CC2)ccc1-c1ccsc1 (10 µM),0.196,102% (inactive)
CCCCCCCCCCCCCCCC[N+](C)(C)CCN(Cc1ccc(OC)cc1)c1ncccn1 [thonzonium] (10 µM),-0.372,122% (inactive)
CC/C=C\C/C=C\C/C=C\C/C=C\C/C=C\C/C=C\CCC(=O)OCC [doconexent-ethyl-ester] (10 µM),0.193,88.5% (inactive)
CC(=O)[C@@]12O[C@](C)(c3ccccc3)O[C@@H]1C[C@H]1[C@@H]3CCC4=CC(=O)CC[C@]4(C)[C@H]3CC[C@@]12C [algestone-acetophenide] (10 µM),0.363,88.5% (inactive)
